The record followed here is PMC7862700, “An all-to-all approach to the identification of sequence-specific readers for epigenetic DNA modifications on cytosine”.

What all share (test): DAPPL (digital affinity profiling via proximity ligation, sequencing); 10 mM Tris-HCl pH 7.5, 50 mM NaCl, 1 mM DTT, 4% glycerol, room temperature, 30 min; GST-TFs on glutathione beads, 16-mer random dsDNA library, 0.1% formaldehyde crosslink after washing; high values mean tight binding
What all share (details): protein: recombinant; tags: N-terminal GST; dsDNA, one strand shown

One test addresses T1, FLI1 (Homo sapiens, UniProt Q01543 1-452).
T1 sequence: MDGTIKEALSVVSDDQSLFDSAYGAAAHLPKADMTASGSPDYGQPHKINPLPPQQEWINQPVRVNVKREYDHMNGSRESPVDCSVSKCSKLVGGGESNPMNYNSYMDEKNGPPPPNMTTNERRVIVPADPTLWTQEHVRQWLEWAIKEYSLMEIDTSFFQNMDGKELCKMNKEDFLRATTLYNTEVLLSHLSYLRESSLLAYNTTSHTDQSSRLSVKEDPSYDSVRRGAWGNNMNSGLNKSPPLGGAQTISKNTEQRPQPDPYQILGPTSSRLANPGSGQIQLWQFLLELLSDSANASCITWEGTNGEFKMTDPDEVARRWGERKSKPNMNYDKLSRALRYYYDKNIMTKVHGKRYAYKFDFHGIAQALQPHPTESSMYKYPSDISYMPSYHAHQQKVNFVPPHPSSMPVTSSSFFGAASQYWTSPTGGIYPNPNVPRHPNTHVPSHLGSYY
In a few lines: (§1)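 Pools were built from human transcription factors expressed in yeast as GST fusions, captured on glutathione beads and DNA-barcoded, along with a tag-only sample. Incubation with 200 nmole of a 16-mer random double-stranded DNA library lasted 30 min at room temperature in Tris/NaCl/DTT/glycerol buffer, and was followed by washing, 0.1% formaldehyde crosslinking, proximity ligation, PCR amplification and Illumina NextSeq500 sequencing. Binding signal is the quotient of each hexamer's read frequency for a factor and its frequency for the tag-only sample.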

A further test addresses ELF1 (Homo sapiens, UniProt P32519 1-619). In a few lines: as §1
The target of a further test is SPI1 (Homo sapiens, UniProt P17947 1-270). In a few lines:
as §1

Another test deals with SPIB (Homo sapiens, UniProt Q01892 1-262). In a few lines: as §1
Sequence of SPIB (Q01892 whole entry): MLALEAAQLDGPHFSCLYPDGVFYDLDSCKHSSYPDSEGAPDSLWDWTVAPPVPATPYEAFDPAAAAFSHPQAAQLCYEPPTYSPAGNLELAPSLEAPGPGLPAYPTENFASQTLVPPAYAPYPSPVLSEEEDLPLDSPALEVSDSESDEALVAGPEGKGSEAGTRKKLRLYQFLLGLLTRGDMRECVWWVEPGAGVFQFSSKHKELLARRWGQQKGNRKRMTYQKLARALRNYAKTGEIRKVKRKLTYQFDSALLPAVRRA
Another test deals with T2, ELK3 (Homo sapiens, UniProt P41970 1-407).
T2 sequence: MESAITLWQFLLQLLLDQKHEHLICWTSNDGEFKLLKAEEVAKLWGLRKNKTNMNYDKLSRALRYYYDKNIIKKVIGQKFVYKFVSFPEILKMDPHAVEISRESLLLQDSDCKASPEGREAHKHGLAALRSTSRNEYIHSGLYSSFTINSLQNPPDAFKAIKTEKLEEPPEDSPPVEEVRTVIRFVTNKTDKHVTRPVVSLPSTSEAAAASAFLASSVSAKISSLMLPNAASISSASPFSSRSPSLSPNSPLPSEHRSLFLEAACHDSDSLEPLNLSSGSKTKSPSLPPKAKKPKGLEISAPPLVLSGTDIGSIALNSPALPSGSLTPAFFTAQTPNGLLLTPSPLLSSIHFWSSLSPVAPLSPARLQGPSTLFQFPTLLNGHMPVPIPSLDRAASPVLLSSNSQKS
In a few lines: as §1

The target of a further test is ETV5 (Homo sapiens, UniProt P41161 1-510). The essentials:
as §1

For another test, the target named is T3, SPIC (Homo sapiens, UniProt Q8N5J4 1-248).
T3 sequence: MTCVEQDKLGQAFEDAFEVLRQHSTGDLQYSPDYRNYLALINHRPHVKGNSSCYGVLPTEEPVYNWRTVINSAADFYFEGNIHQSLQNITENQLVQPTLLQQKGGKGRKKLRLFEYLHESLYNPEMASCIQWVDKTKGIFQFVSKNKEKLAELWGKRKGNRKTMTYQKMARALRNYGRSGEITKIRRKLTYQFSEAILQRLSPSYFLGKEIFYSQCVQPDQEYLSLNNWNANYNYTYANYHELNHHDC
The essentials:
as §1

For the next test, the target named is T4, ERF (Homo sapiens, UniProt P50548 1-548).
T4 sequence: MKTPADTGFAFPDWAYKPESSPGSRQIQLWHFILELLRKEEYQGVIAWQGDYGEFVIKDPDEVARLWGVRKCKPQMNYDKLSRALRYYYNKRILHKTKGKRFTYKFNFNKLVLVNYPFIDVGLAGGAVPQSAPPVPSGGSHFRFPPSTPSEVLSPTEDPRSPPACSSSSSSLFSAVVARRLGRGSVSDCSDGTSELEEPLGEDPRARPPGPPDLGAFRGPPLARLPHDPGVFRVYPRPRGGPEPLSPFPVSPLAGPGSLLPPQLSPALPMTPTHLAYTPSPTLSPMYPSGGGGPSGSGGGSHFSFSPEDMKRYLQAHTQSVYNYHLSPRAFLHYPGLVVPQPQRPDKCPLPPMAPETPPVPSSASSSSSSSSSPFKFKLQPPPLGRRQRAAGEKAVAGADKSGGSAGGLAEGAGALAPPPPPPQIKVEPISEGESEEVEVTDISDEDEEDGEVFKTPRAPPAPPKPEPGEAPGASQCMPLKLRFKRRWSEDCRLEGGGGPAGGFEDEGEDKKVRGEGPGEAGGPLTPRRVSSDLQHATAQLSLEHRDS
In a few lines: as §1

The next test deals with T5, ETV3L (Homo sapiens, UniProt Q6ZN32 1-361).
T5 sequence: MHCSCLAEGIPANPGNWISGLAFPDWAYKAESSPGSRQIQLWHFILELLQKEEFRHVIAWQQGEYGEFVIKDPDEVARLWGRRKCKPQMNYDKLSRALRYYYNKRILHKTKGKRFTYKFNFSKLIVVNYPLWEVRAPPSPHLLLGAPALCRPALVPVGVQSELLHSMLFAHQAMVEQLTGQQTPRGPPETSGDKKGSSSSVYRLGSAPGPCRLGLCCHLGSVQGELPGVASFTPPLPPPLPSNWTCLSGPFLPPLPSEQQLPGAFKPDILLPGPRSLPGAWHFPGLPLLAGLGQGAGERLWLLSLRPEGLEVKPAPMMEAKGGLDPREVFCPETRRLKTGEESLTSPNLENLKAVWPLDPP
The essentials:
as §1

The target of the next test is T6, ETS2 (Homo sapiens, UniProt P15036 1-469).
T6 sequence: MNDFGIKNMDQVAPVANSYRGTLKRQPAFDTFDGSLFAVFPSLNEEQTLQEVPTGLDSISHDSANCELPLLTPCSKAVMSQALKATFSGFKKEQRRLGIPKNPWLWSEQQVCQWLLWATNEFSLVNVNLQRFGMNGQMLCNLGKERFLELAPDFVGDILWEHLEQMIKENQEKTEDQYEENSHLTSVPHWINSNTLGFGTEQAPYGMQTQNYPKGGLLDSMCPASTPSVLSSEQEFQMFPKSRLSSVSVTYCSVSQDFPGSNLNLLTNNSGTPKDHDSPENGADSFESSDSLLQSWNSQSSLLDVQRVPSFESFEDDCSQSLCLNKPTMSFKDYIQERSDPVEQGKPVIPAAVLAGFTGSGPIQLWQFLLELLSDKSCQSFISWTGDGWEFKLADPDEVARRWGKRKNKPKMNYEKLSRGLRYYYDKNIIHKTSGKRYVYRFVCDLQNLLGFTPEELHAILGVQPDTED
The essentials:
as §1

The target in a further test is ETV6 (Homo sapiens, UniProt P41212 1-452). The essentials:
as §1

Another test concerns the target T7, GABPA (Homo sapiens, UniProt Q06546 1-454).
T7 sequence: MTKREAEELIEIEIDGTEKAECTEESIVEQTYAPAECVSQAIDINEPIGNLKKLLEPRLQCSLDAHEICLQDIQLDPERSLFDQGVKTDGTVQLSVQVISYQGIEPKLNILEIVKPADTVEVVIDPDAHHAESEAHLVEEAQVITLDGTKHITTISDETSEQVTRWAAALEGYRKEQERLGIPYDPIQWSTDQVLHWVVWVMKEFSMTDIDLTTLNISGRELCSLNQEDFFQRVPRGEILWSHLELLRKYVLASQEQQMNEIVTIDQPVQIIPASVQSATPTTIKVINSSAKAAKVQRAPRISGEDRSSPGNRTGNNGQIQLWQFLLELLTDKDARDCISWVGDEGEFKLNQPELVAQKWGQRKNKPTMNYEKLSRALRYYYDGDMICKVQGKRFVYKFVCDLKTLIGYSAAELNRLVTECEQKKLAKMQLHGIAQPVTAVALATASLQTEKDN
The essentials: as §1

The target of another test is T8, ERG (Homo sapiens, UniProt P11308 1-479).
T8 sequence: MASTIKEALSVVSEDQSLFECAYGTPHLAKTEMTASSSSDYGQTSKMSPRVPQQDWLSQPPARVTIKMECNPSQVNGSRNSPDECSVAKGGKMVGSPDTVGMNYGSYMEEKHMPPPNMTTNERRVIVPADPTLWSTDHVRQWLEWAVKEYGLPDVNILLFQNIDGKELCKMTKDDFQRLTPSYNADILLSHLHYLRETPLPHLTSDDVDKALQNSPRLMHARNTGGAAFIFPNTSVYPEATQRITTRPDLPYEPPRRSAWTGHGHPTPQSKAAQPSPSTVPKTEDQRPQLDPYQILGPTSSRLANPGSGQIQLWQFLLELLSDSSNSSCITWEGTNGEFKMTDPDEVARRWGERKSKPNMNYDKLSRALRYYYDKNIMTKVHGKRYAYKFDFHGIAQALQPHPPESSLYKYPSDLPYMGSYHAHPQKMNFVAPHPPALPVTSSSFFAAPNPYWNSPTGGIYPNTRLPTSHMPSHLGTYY
In a few lines:
as §1

The target in a further test is T9, EHF (Homo sapiens, UniProt Q9NZC4 1-300).
T9 sequence: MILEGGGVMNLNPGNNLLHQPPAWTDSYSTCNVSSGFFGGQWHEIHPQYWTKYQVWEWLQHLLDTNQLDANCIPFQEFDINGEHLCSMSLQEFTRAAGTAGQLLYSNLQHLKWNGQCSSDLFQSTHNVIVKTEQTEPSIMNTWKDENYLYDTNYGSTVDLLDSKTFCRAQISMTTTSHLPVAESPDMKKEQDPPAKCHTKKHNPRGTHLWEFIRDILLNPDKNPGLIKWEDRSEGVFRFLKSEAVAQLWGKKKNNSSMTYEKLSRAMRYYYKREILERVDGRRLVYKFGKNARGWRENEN
The essentials: as §1

In another test the target is ELF4 (Homo sapiens, UniProt Q99607 1-663). The essentials:
as §1

A further test concerns the target T10, ELF5 (Homo sapiens, UniProt Q9UKW6-2 1-255).
T10 sequence: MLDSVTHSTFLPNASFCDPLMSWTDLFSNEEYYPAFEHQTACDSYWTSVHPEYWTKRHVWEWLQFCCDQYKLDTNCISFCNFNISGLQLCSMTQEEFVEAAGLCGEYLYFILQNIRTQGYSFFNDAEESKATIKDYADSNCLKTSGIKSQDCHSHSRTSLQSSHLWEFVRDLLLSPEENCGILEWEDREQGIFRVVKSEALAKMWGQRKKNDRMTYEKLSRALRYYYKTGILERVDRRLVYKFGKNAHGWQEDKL
The essentials:
as §1

The target of a further test is T11, ETV3 (Homo sapiens, UniProt P41162-2 1-143).
T11 sequence: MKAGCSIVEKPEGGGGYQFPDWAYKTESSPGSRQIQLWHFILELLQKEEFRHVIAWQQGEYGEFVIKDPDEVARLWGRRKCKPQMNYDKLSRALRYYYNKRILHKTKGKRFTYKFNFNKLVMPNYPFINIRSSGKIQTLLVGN
The essentials: as §1

A further test concerns the target T12, ELK1 (Homo sapiens, UniProt P19419 1-428).
T12 sequence: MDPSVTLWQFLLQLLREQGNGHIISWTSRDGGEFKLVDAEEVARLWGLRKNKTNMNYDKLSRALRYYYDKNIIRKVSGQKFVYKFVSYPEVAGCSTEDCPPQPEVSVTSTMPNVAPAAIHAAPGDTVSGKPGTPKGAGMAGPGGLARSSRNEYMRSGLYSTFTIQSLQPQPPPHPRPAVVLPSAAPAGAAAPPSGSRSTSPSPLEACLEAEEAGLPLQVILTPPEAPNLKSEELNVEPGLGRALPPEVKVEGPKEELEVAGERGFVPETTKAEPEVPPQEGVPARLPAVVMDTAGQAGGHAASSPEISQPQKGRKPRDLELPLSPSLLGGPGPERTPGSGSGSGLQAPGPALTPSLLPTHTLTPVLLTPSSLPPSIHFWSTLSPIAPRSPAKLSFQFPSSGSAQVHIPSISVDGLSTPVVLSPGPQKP
In a few lines:
as §1

Sequence of ETV5 (P41161 whole entry): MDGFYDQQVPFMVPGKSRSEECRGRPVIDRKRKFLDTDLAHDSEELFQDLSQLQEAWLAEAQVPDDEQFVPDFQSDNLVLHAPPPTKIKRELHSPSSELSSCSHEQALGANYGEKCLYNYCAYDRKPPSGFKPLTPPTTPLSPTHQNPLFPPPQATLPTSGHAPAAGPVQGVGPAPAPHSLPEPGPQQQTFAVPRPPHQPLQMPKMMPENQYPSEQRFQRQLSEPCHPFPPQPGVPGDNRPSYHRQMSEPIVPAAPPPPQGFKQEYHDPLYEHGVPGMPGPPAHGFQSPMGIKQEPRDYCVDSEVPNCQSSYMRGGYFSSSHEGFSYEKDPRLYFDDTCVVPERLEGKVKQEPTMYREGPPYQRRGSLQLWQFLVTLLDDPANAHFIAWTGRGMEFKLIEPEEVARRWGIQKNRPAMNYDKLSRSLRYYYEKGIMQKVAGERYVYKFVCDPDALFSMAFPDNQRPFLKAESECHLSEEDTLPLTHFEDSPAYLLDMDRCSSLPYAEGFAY
Sequence of ELF1 (P32519 whole entry): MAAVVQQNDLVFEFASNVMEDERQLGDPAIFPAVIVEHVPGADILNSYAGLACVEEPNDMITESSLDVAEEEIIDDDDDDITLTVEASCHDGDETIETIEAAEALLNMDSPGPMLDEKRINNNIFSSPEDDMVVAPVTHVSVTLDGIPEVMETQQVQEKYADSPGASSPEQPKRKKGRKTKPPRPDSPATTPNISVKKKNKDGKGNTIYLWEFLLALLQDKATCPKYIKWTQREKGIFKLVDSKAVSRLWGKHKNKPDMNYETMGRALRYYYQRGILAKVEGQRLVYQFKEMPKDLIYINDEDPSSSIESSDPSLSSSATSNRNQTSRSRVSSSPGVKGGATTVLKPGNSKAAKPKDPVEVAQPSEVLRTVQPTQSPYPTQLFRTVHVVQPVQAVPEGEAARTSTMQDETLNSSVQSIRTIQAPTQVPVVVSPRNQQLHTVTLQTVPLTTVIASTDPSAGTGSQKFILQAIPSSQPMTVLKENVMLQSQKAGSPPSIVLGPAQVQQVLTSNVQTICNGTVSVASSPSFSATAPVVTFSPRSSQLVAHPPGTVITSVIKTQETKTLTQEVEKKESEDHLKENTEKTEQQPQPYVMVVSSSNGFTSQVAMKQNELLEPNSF
Sequence of ELF4 (Q99607 whole entry): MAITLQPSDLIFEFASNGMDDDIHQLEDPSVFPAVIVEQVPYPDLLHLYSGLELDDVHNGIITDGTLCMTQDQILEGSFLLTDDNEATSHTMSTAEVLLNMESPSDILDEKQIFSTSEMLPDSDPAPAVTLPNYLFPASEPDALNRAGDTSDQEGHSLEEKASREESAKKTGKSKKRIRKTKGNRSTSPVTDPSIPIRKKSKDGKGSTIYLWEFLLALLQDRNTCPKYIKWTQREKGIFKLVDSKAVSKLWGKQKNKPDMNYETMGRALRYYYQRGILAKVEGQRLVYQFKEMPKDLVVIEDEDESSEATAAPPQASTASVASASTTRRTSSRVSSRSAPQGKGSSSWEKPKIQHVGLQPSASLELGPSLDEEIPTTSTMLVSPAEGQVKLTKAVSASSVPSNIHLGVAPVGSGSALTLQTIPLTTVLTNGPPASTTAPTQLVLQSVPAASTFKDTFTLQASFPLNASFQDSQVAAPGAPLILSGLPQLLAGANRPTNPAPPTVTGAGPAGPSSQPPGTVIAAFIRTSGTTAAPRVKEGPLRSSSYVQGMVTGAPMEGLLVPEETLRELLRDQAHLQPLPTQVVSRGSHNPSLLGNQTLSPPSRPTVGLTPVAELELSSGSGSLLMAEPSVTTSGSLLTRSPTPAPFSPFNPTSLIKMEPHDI
Sequence of ETV6 (P41212 whole entry): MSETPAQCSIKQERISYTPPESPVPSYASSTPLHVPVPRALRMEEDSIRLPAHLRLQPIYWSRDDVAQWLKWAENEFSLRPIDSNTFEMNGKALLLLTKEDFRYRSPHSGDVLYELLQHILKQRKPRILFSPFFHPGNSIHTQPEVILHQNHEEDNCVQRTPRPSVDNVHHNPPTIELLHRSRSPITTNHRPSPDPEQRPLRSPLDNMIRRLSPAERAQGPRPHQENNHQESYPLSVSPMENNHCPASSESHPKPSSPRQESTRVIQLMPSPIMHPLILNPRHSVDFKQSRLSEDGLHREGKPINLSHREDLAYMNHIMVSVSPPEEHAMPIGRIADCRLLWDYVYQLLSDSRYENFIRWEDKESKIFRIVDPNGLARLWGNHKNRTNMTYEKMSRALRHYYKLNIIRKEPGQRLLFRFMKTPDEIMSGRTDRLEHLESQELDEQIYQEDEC

For GTTATA, the binding signal with FLI1 was 1.12 fold enrichment (6-mer frequency, TF over GST control); in the test with ELF1, 1.03 fold enrichment (6-mer frequency, TF over GST control); with SPI1, 1.01 fold enrichment (6-mer frequency, TF over GST control); in the test with SPIB, 1.03 fold enrichment (6-mer frequency, TF over GST control); with ELK3, 1.06 fold enrichment (6-mer frequency, TF over GST control); in the test with ETV5, 1.04 fold enrichment (6-mer frequency, TF over GST control). The binding signal with SPIC was 1.15 fold enrichment (6-mer frequency, TF over GST control); in the test with ERF it was 1.03 fold enrichment (6-mer frequency, TF over GST control); in the test with ETV3L, 1.06 fold enrichment (6-mer frequency, TF over GST control); with ETS2, 1.06 fold enrichment (6-mer frequency, TF over GST control); with ETV6 it was 1 fold enrichment (6-mer frequency, TF over GST control).
As for CGGATC, the binding signal with FLI1 is 1.04 fold enrichment (6-mer frequency, TF over GST control); in the test with GABPA it was 1.04 fold enrichment (6-mer frequency, TF over GST control); with ERG it was 1.05 fold enrichment (6-mer frequency, TF over GST control); in the test with EHF, 1.02 fold enrichment (6-mer frequency, TF over GST control); with SPIB, 1.01 fold enrichment (6-mer frequency, TF over GST control); with ETV5, 1.03 fold enrichment (6-mer frequency, TF over GST control). The binding signal in the test with SPIC is 1.02 fold enrichment (6-mer frequency, TF over GST control); with ELF4, 1.01 fold enrichment (6-mer frequency, TF over GST control); in the test with ELF5 it was 1.05 fold enrichment (6-mer frequency, TF over GST control); in the test with ETV3, 1.06 fold enrichment (6-mer frequency, TF over GST control).
As for GGTATG, the binding signal with FLI1 was 1.01 fold enrichment (6-mer frequency, TF over GST control); in the test with ELK1 it was 1.03 fold enrichment (6-mer frequency, TF over GST control); in the test with ELF1, 1.01 fold enrichment (6-mer frequency, TF over GST control); with SPIB it was 1.02 fold enrichment (6-mer frequency, TF over GST control); with ETV5, 1.01 fold enrichment (6-mer frequency, TF over GST control); with SPIC it was 1.22 fold enrichment (6-mer frequency, TF over GST control). The binding signal in the test with ETV3 is 1.02 fold enrichment (6-mer frequency, TF over GST control).
